# Results as given in PubChem BioAssay (EPA / NIEHS).
# Calls of active or inactive are those of the source. Rule for the calls: active = hit-call score of the fitted dose curve at least 0.9, where 1 is the maximum; inactive = score below 0.9.
# Read-out: Interleukin-8 (IL8), CXCL8 (gene 3576)
# Experiment: BSK_3C_IL8: BioMAP Diversity Plus: 3C Assay for Interleukin-8 (IL8) Biomarker Activity (AID 2283020)
# Conditions: primary human endothelial cells (HUVEC); actives raise or lower the signal
# Procedure: BSK_3C is a cell-based, multiplexed-readout assay that uses umbilical vein endothelium, a human vascular primary cell, with measurements taken at 24 hours after chemical dosing in a 96-well plate.BSK_3C_IL8 is an assay component measured in the BSK_3C assay. It measures IL-8 antibody related to regulation of gene expression using ELISA technology.Data from the assay component BSK_3C_IL8 was analyzed into 1 assay endpoint. This assay endpoint, BSK_3C_IL8, was analyzed with bidirectional fitting relative to DMSO as the negative control and baseline of activity. Using a type of binding reporter, gain or loss-of-signal activity can be used to understand changes in the signaling as they relate to the gene CXCL8. Furthermore, this assay endpoint can be referred to as a primary readout, because this assay has produced multiple assay endpoints where this one serves a signaling function. To generalize the intended target to other relatable targets, this assay endpoint is annotated to the cytokine intended target family, where the subfamily is interleukins.
# The levels of cell surface (or secreted, indicated by the prefix "s") biomarker endpoints were measured by ELISA. Overt cytotoxicity to cells in confluent adherent cultures (all systems other than the BT system) was assessed by measuring total protein levels using sulforhodamine B (SRB) staining in parallel cultures at the time of biomarker measurements, indicated as SRB endpoints. For proliferation assays for adherent cell types, individual cell types are cultured at sub-confluence and relative cell numbers quantified by SRB staining at time points optimized for each system (48 h: 3C and CASM3C systems; 72 h: BT and HDF3CGF systems; 96 h: SAg system). SRB was performed by staining cells with 0.1% SRB after fixation with 10% TCA and reading wells at 560 nm.Viability and proliferation of PBMC (T cells) was quantified by Alamar Blue reduction for the SAg and BT systems. For PBMC viability (referred to as PBMC Cytotoxicity within the assay endpoint names), cells were plated (75,000/well in a 96-well plate) and then chemical samples added for 1 h before addition of activators, SEB and TSST-1 (20 ng/mL final concentration each). Cells were incubated for 90 h. Then, Alamar Blue (20 uL/well) (Invitrogen, Cat DAL1100) was added for 6 h, and the plates were read with a fluorescence microplate reader at 546/580 nm (excitation/emission). For PBMC proliferation, cells were plated and activated as above but incubated for only 16 h prior to addition of Alamar Blue. Plates were read after 6 h.
Structure (SMILES),outcome,AC50
CCCCOCCOCCOCc1cc2c(cc1CCC)OCO2,inactive,
CCCOC(=O)c1ccc(C(=O)OCCC)nc1,inactive,
CCCN(CCC)C(=O)SCC,inactive,
CCNc1nc(N)nc(Cl)n1,inactive,
CCCCCOC(=O)COc1cc(N2C(=O)C3=C(CCCC3)C2=O)c(F)cc1Cl,inactive,
COC(=O)c1ccc(CNS(C)(=O)=O)cc1S(=O)(=O)NC(=O)Nc1nc(OC)cc(OC)n1,inactive,
CCCCC(CC)CN1C(=O)C2C3C=CC(C3)C2C1=O (stereo not given),inactive,
CC(C)CCCCCCc1ccc(O)cc1,,8.35 µM (active)
CCCCOC(=O)[C@@H](C)Oc1ccc(Oc2ccc(C(F)(F)F)cn2)cc1,inactive,
CN(C)C(=O)Nc1ccc(Cl)c(Cl)c1,inactive,
CCSC(=O)N(CC(C)C)CC(C)C,inactive,
CCOC(=O)COc1cc(-n2ncc(C(F)(F)F)c(C)c2=O)c(F)cc1Cl,inactive,
CC(C)(c1ccc(O)cc1)c1ccc(O)cc1,inactive,
c1ccc2[nH]c(-c3cscn3)nc2c1,inactive,
CCCCOC(=O)C(C)Oc1ccc(Oc2ccc(C(F)(F)F)cn2)cc1 (stereo not given),inactive,
S=C([S-])NCCNC(=S)[S-].[Mn+2],inactive,
O=C(Nc1ccc([N+](=O)[O-])cc1Cl)c1cc(Cl)ccc1O,inactive,
CSC(=O)c1cccc2nnsc12,inactive,
CCN(CC)C(=O)c1cccc(C)c1,inactive,
C=CCOC(Cn1ccnc1)c1ccc(Cl)cc1Cl (stereo not given),inactive,

Structure (SMILES),outcome,AC50
COC(=O)c1ccc(I)cc1S(=O)(=O)NC(=O)Nc1nc(C)nc(OC)n1,inactive,
COC(=O)c1ccccc1C(=O)O,inactive,
COCCO,inactive,
N[C@@H](Cc1cc(I)c(Oc2ccc(O)c(I)c2)c(I)c1)C(=O)O,inactive,
CC1(C)C(C=C(Cl)Cl)C1C(=O)OCc1cccc(Oc2ccccc2)c1 (stereo not given),inactive,
Cc1nn(C)c(Oc2ccccc2)c1C=NOCc1ccc(C(=O)OC(C)(C)C)cc1,,9.81 µM (active)
CCOC(=O)C(C)Oc1ccc(Oc2cnc3cc(Cl)ccc3n2)cc1 (stereo not given),inactive,
CCC(O)=C1C(=O)CC(C(=O)O)CC1=O (stereo not given),inactive,
COC(=O)c1cccc(C)c1S(=O)(=O)NC(=O)Nc1nc(OCC(F)(F)F)nc(N(C)C)n1,inactive,
OB(O)O,inactive,
CCOC(=O)NCCOc1ccc(Oc2ccccc2)cc1,,15 µM (active)
CCOC(=O)[C@H](C)Oc1ccc(Oc2nc3ccc(Cl)cc3o2)cc1,inactive,
O=C(O)C1(C(=O)Nc2ccc(Cl)cc2Cl)CC1,inactive,
CCCCC(CC)COC(=O)c1ccccc1C(=O)O (stereo not given),inactive,
COc1c(Cl)ccc(Cl)c1C(=O)O,inactive,
COC(=O)c1ccccc1S(=O)(=O)NC(=O)Nc1nc(OC(F)F)cc(OC(F)F)n1,inactive,
CCOC(=O)c1ccc(O)cc1,inactive,
CCCCCCC(C)OC(=O)COc1nc(F)c(Cl)c(N)c1Cl (stereo not given),,36.5 µM (active)
CCOC(=O)C(C)Oc1ccc(Oc2nc3ccc(Cl)cc3o2)cc1 (stereo not given),inactive,
COc1nc(C)nc(NC(=O)NS(=O)(=O)c2ccccc2OCCCl)n1,inactive,
